Sampled rows, rich in hits. Any-hit rate of the full collection: about 19%.
HT1080-NT tox: kills 2HG-producing HT-1080-NT fibrosarcoma cells; Potency, µM (doses to about 46.1 µM), without a hit: top-dose activity, negative = less viability, actives largely listed as cytotoxic; 360,000 compounds, 1.6% hits; HT-1080-NT fibrosarcoma viability, CellTiter-Glo ATP luminescence, 48 h; AID 686970;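 also: NT is the 2HG producing partner of a matched IDH1 knockdown line; potency is read from the fitted curve at half-maximal effect; 0% = DMSO-treated cells and -100% = media-only wells without cells; nearly all actives have a fitted effect of over 55% in size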
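Viability by CellTiter-Glo luminescence after 48 h compound exposure at 37C of HT-1080-NT cells (750/well, RPMI, 5% FBS). % activity scaled between DMSO wells and medium-only wells, then curve-fitted and categorized by curve class.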
TDP1 cell noCPT: qHTS for Inhibitors of human tyrosyl-DNA phosphodiesterase 1 (TDP1): qHTS in cells in absence of CPT; DT40 Tdp1-/- hTDP1 cells, no CPT, ATP luminescence, 48 h; Potency, µM (titrated, usually from 46.2 µM), without a hit: at the top dose activity change, negative = growth inhibition, usual class: inhibitors; 420,000 compounds, 15% hits; AID 686978, 2013; also: potency is read from the fitted curve at half-maximal effect; nearly all actives have a fitted effect of over 55% in size
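Luminescent ATP content (CellTiter-Glo) served as the growth readout. Knockout chicken DT40 cells expressing human TDP1 were exposed to compounds without camptothecin for a minimum 48 hr at 37 °C.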
TDP1 cell CPT: DT40-hTDP1 cell growth loss with CPT | chicken DT40 Tdp1-/-;hTDP1 cells + 20 nM CPT, ATP luminescence, 48 h | Potency, µM (series often up to 46.2 µM), inactives show at the top dose activity change, negative = growth inhibition, actives largely listed as inhibitors | 420,000 compounds, 12% hits; also: potency is read from the fitted curve at half-maximal effect; nearly all actives have a fitted effect of over 55% in size
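Chicken DT40 Tdp1-/- cells stably complemented with human TDP1 were seeded at 400 cells/well in medium containing 20 nM camptothecin, exposed to pin-transferred compounds, and grown at 37 °C for at least 48 hr. Viability was read as ATP luminescence.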
IL1B secr inh: inflammasome signaling inhibition, IL-1 beta readout. THP-1 LPS/ATP IL-1B secretion, AlphaLISA, 16 h; stronger effect = lower value. activity change, % at 57.5 µM. 360,000 compounds, 4.7% hits. AID 743279; in the data active = activity change below about -50%; inconclusive = mostly about -30% to -49%
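Secreted IL-1B measured by AlphaLISA bead assay after 16 h compound exposure of THP-1 cells; compounds (final up to 57.5 uM) added 1 h before LPS (250 ng/mL) and ATP (1.25 mM) stimulation; lower signal means less secretion.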
HT1080 IDH1KD tx: HT-1080 IDH1 knockdown cell toxicity (counter line); AID 686971; HT-1080 IDH1 knockdown viability, ATP luminescence, 48 h; Potency, µM (doses to about 46.1 µM), without a hit: at the highest dose activity, negative = toxicity, usual class: cytotoxic; 360,000 compounds, 2% hits;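 also: potency is read from the fitted curve at half-maximal effect; 0% = DMSO wells and -100% = cell-free medium wells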
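Knockdown cells (IDH1KD HT-1080) received compounds 2 h after plating at 750 cells/well and were kept 48 h at 37 °C in 5% FBS RPMI. A CellTiter-Glo luminescence read gave % activity for curve fitting.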
* marks the source's active call; other numbers are inactive results; u = inconclusive; x = no result shown; [ ] = remark or other dose. Unless noted, calls follow the shape of the dose curve; as a rule, active = well fitted curve in the direction sought with a large enough effect; inconclusive = small, poorly fitted or top-dose-only effect, or another doubt; inactive = no such curve, though single readings can be large; an effect the other way counts as inactive or inconclusive. Unless noted, % is scaled to controls: 0 for no effect and ±100 for the full control effect.

SMILES	HT1080-NT tox	TDP1 cell noCPT	TDP1 cell CPT	IL1B secr inh	HT1080 IDH1KD tx
Cc1ccc(-c2cc(-c3ccccc3)nc(NN)n2)cc1	u	-22%	u	-27	u
CCOC(=O)c1ccc(N=Nc2c(C)c(C#N)c(O)[nH]c2=O)cc1	4%	u	1%	14	24%
Cc1cccc(Nc2nc(N)nc(N)c2N=O)c1	0%	21µM*	26µM*	-57*	-16%
CCOC(=O)C1CCCN(S(=O)(=O)c2cc(OCC(N)=O)c(C)cc2Cl)C1 (centres undefined)	0%	-9%	-15%	-92*	-6%
CC(C)(C)c1ccc(C(=O)N2CCN(c3ccc(N4CCOCC4)nn3)CC2)cc1	-3%	u	u	13	-15%
O=C(N/N=C/c1ccncc1)c1ccccc1	-4%	-2%	-8%	9	-3%
CC(NC(=S)NCCN1CCOCC1)C12CC3CC(CC(C3)C1)C2 (centres undefined)	-2%	u	u	-1	-6%
Cc1cccc(OCC(=O)Nc2ccc(N3CCN(C(=O)c4ccco4)CC3)cc2)c1C	-24%	u	u	28	-12%
Cc1cccc(NC(=O)c2nc[nH]c2C(=O)N[C@@H](C)CO)c1	20%	-21%	1%	x	-3%
CCc1cc2c(=O)c(-c3nc4ccccc4n3C)c(C)oc2c(CN2CCOCC2)c1O	-15%	9.2µM*	8.2µM*	-16	-27%
CCOC(=O)[C@H]1[C@H]2COc3ccc(Cl)cc3[C@@H]2N2C(=O)c3cc(F)c(F)cc3NC(=O)[C@@]12C	-6%	23µM*	u	-72*	u
COc1ccc(-n2nnnc2SCC(=O)Nc2nnc(C)s2)cc1	0%	5.6µM*	6.3µM*	20	1%
O=C(N/N=C1\C/C(=N\NC(=O)c2ccncc2)c2ccccc21)c1ccncc1	0%	u	u	28	-6%
COc1cc(-c2cc(C(=O)Nc3ccc(O)cc3)c3ccccc3n2)cc(OC)c1OC	u	u	10µM*	-52*	u
Cc1[nH]n2c(=O)cc(-c3ccc(Cl)cc3)nc2c1-c1ccccc1	x	0.92µM*	0.65µM*	x	x
CCOC(=O)c1c(C)oc2ncnc(Nc3ccc(CC)cc3)c12	x	u	9%	x	x
CCOc1ccc2nc(N3CCC(C(=O)Nc4ccccc4CC)CC3)sc2c1	x	23µM*	u	x	x
CCOc1ccc(-c2c(=O)n(OCC)c3ccccc3[n+]2[O-])cc1	4%	1%	-6%	15	6%
CC1(C)CC(=O)C(N=Nc2ccc(OC(F)F)cc2)=C(O)C1	-1%	-15%	-5%	0	5%
COc1ccc(C(C(=O)NC2CCCC2)N(C(=O)c2ccoc2C)c2ccc(C)c(C)c2)cc1 (centres undefined)	-19%	13µM*	u	u	u
COc1ccc(-c2nc(CSCC(=O)NC3CCCc4ccccc43)c(C)o2)cc1OC (centres undefined)	-11%	21µM*	u	-3	-7%
COc1cc(NC(=O)c2cc(-c3ccc(C)cc3)on2)cc(OC)c1OC	13%	u	-14%	75	4%
O=C(c1coc(=O)c(Br)c1)N1CCOCC1	6%	5.2µM*	5.2µM*	-7	5%
Cc1ccccc1C(=O)Nc1ccnn1C1CCN(Cc2ccncc2)CC1	-3%	-8%	-1%	-10	-6%
CC1C(=O)N(Cc2cn(CCC3OCCCO3)nn2)CCS(=O)(=O)N1Cc1ccc(-c2ccc(F)nc2)cc1 (centres undefined)	1%	13µM*	u	28	1%
SMILES	HT1080-NT tox	TDP1 cell noCPT	TDP1 cell CPT	IL1B secr inh	HT1080 IDH1KD tx
O=C(Nc1ccccc1)Nc1ccc(C(=O)N2CCOCC2)cc1	u	u	u	-10	-26%
O=C(CCc1nc(-c2ccc(Cl)cc2)no1)NC1CCCC1	6%	u	u	-8	0%
Cc1ccc(-c2nnn(CC(=O)N(CC(=O)NC3CCCCC3)c3cccc(F)c3)n2)o1	-7%	-15%	1%	3	-10%
COC(=O)c1cc(Nc2nc3ccccc3nc2NS(=O)(=O)c2ccc(C)cc2)ccc1Cl	x	6.5µM*	18µM*	x	x
CN(C)c1cccc(NC(=O)C2Cc3c(-c4ccc(Cl)cc4)ccnc3O2)c1 (centres undefined)	u	u	u	-28	u
Cc1[nH]c(=O)[nH]c(=O)c1/C=N/NC(=O)CCNC(=O)OC(C)(C)C	10%	22%	-1%	-60*	8%
CCCCOc1ccccc1-c1ccccc1CN1[C@@H](C(C)C)COCCS1(=O)=O	u	18µM*	16µM*	16	u
Cn1c(Nc2ccc(Cl)cc2)cc(=O)n(C)c1=O	5%	14%	4%	1	4%
CCN1C(=O)/C(=C\c2cn(CCC#N)nc2-c2ccc(F)cc2)SC1=S	-3%	-29%	u	-24	2%
O=C1c2ccccc2NC2CCCCC12 (centres undefined)	0%	23µM*	u	16	0%
COc1cc(/C=N/NC(=O)Cn2nc([N+](=O)[O-])cc2C)cc(Br)c1OCc1ccccc1	u	u	26µM*	-9	u
CCOc1ccc2nc(N(CCN(C)C)C(=O)c3ccc4c(c3)CCCC4)sc2c1	-11%	u	u	-65*	-9%
C[C@@H](c1ccccc1)N1C[C@H](COCc2ccccc2)Oc2cc(N3CC[C@H](N(C)C)C3)ccc2S1(=O)=O	u	u	u	-9	u
CSc1ccc(Cl)c(C(=O)NCc2ccco2)c1	10%	u	16µM*	-15	7%
O=C(Nc1ccccc1)c1cc2ccccc2o1	u	u	-30%	-6	u
CCCN1Cc2cccc(C(=O)NC(CC(=O)OCC)c3ccc(OC(C)C)cc3)c2C1=O (centres undefined)	-15%	21µM*	u	30	-9%

From PubChem
